Compound activity deposited in PubChem BioAssay by National Center for Advancing Translational Sciences (NCATS).
Tau filament bind: qHTS Assay for Tau Filament Binding | 71,000 tested, 2% active | recombinant tau filaments, thioflavin S fluorescence, 15 h; filaments grown with octadecylsulfate alongside compound | Microtubule-associated protein tau (Homo sapiens), P10636 | Potency, µM (doses to about 57.1 µM), for inactives: at the highest dose activity change, negative = inhibition;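 also: potency is read from the fitted curve at half-maximal effect; % is scaled to controls: 0 for no effect and ±100 for the full control effect; actives lower thioflavin S fluorescence by blocking filaments or displacing dye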
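Read-out: ThS fluorescence, 450 nm excitation/510 nm emission; lower signal marks blocked filament formation or displaced dye. Tau at 1 uM with 30 uM ODS, 10 uM ThS, 5 mM DTT, 100 mM NaCl, 10 mM HEPES pH 7.4; 15 h, 37 C.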
Pol III holo inh: qHTS Assay for Inhibitors of DNA Polymerase III Holoenzyme System. reconstituted DNA polymerase III holoenzyme replication, biochemical. 71,000 tested, 0.25% active. Potency, µM (highest dose often 57.1 µM), inactives show at the highest dose activity change, negative = inhibition; also: potency is read from the fitted curve at half-maximal effect; % is scaled to controls: 0 for no effect and ±100 for the full control effect
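Reconstituted *E. coli* holoenzyme (0.35 nM Pol III, 1 nM beta, 154 nM SSB, 2 nM primase) was preincubated with compound for 15 min at RT. Synthesis on 1.4 nM ssM13Gori ran 35 min, then was stopped with PicoGreen/EDTA and read as dsDNA fluorescence.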
ERK AVP inh: qHTS Assay for Inhibitors of the ERK Signaling Pathway using a Homogeneous Screening Assay; HEK293-V1b, vasopressin-stimulated pERK AlphaScreen; Potency, µM (highest dose often 57.5 µM), without a hit: at the highest dose activity, negative = inhibition, most hits filed as inhibitors; 72,000 tested, 0.99% active; AID 995, 2007; also: potency is read from the fitted curve at half-maximal effect; % is scaled to controls: 0 for no effect and ±100 for the full control effect; nearly all actives have a fitted effect of over 55% in size
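Phosphorylated ERK1/2 detected via AlphaScreen bead proximity in lysates of V1b-expressing HEK293 cells given 25 nM vasopressin for 5 min after 30 min compound exposure (37 °C). AC50 from Hill equation; basal DMSO 0%, vasopressin 100%.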
p53ts 32C kill: qHTS Screen for Compounds that Selectively Target Cancer Cells with p53 Mutations: Cytotoxicity of p53ts Cells at the Permissive Temperature; Potency, µM (series often up to 46.1 µM), inactives show top-dose activity change, negative = cytotoxicity, hits mostly cytotoxic; 130,000 tested, 0.93% active; H1299-p53A138V at 32C, ATP luminescence viability, 24 h; AID 924, 2007;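 also: potency is read from the fitted curve at half-maximal effect; 0% = DMSO and -100% = full killing by reference compound; nearly all actives have a fitted effect of over 55% in size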
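H1299-p53 A138V cells (temperature-sensitive p53) exposed 24 h to up to 46 uM compound at 32C, where p53 is wild-type in conformation. Viability read as ATP luminescence and normalised to DMSO and 100 uM tamoxifen. AC50 fitted with the Hill equation.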
p53ts 39C tox: qHTS Screen for Compounds that Selectively Target Cancer Cells with p53 Mutations: Cytotoxicity of p53ts Cells at the Nonpermissive Temperature; H1299-p53A138V viability at 39C, ATP luminescence, 24 h; 130,000 tested, 1.5% active; Potency, µM (titrated, usually from 46.1 µM), without a hit: at the top dose activity change, negative = cell killing, hits mostly cytotoxic; also: potency is read from the fitted curve at half-maximal effect; % is scaled to controls: 0 for no effect and ±100 for the full control effect; nearly all actives have a fitted effect of over 55% in size
TsaE inh: qHTS Assay for Inhibitors of YjeE; 71,000 tested, 0.05% active; tRNA threonylcarbamoyladenosine biosynthesis protein TsaE (Escherichia coli (strain …; Potency, µM; purified YjeE enzyme, qHTS inhibition assay; AID 605, 2007
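Purified YjeE (10 uM) with BODIPY Texas Red-labeled ADP probe (2 uM); compounds pin-transferred, 15 min at room temperature. Binding inhibition read as decreased fluorescence polarization; ADP titration as control.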
Starred values were filed as active, the others as inactive; i = inactive; ? = inconclusive; · = no result given; [ ] = another dose, or the depositor's remark. Sampled rows, rich in hits. Any-hit rate of the full collection: about 3.2%. Calls follow the shape of the dose curve; as a rule, active = well fitted curve in the direction sought with a large enough effect; inconclusive = small, poorly fitted or top-dose-only effect, or another doubt; inactive = no such curve, though single readings can be large; an effect the other way counts as inactive or inconclusive.

SMILES	Tau filament bind	Pol III holo inh	ERK AVP inh	p53ts 32C kill	p53ts 39C tox	TsaE inh
O=C(O)c1cc2c(ccc3ccccc32)o1	·	·	·	-5.9%	-15.1%	·
Cc1cc(N)c2ccccc2[n+]1CCCCCCCCCCCCCC[n+]1c(C)cc(N)c2ccccc21	i	?	-12.4%	?	12.6µM*	?
CCOc1ccccc1N1CSC2=C(C#N)C(c3c(OC)ccc4ccccc34)CC(=O)N2C1 (stereo not given)	25.1µM*	-8.5%	-15.2%	1.6%	-4.9%	i
O=C1c2[nH]nc(-c3ccccc3O)c2C(c2ccc(F)cc2)N1Cc1ccco1 (stereo not given)	-13.9%	-0.5%	-2.9%	27.1%	17.6%	i
CCOC(=O)C1CCN(C(=O)c2nn(-c3ccc(OC)c(Cl)c3)c(=O)c3c2c2ccccc2n3C)CC1	·	·	·	4.7%	-5.3%	·
O=C(NCCO)c1nc(NCCO)c2ccccc2n1	1.7%	0.3%	0.8%	-0.6%	9.0%	i
CSc1oc(-c2ccc(F)cc2)nc1S(=O)(=O)c1ccc(Br)cc1	·	·	·	-2.3%	?	·
Cc1nn(C(C)C(=O)NC2CCC(C)CC2)c(=O)c2c1sc1ccccc12 (stereo not given)	·	·	·	11.2µM*	10µM*	·
Cc1nnc(SCCn2c(N3CCCC(C)C3)nc3c2c(=O)n(C)c(=O)n3C)s1 (stereo not given)	16.6%	-5.6%	·	5.01µM*	6.31µM*	i
Nc1nc(Cl)nc2c1ncn2[C@@H]1O[C@@H](CO)[C@@H](O)[C@H]1O	6.2%	-2.2%	12.6µM*	15.8µM*	12.6µM*	i
O=S(=O)(c1ccc2c(c1)OCCO2)N1CCC(O)(c2ccc(Cl)cc2)CC1	-9.6%	-0.7%	9.1%	9.0%	1.0%	i
O=C(c1cccs1)c1no[n+]([O-])c1C(=O)c1cccs1	2.9%	-6.5%	5.01µM*	?	?	i
COc1ccccc1-c1nc(NC2CC2)c2ccccc2n1	15.8µM*	-11.3%	12.3%	3.0%	-4.3%	i
c1ccc2c(c1)OCC(c1nnc3sc(-c4cnccn4)nn13)O2 (stereo not given)	25.1µM*	-5.2%	-18.9%	9.3%	6.1%	i
CCOC(=O)N1CCN(C(=O)c2ccc(CS(=O)(=O)c3ccccc3OC)o2)CC1	6.1%	5.8%	-0.4%	4.0%	5.4%	i
O=C(Cn1c(=O)n(Cc2ccccc2)c(=O)c2sc3ccccc3c21)Nc1ccccc1	·	·	·	?	12.6µM*	·
Cc1ccc(NC(=O)CSc2nc(-c3ccc(C(C)(C)C)cc3)nc3cc(=O)[nH]n23)cc1C	·	·	·	-3.7%	-10.1%	·
CC(=O)OCC1OC(C#CCC2CCCCC2)C=CC1OC(C)=O (stereo not given)	·	·	-4.1%[11.5 µM]	2.4%[9.22 µM]	-8.3%[9.22 µM]	·
Cc1ccc(C(=O)CSC2=C(C#N)C(c3ccco3)C3=C(CC(C)(C)CC3=O)N2)cc1 (stereo not given)	-13.9%	0.1%	-1.9%	-4.2%	15.9%	i
CCOC(=O)Cc1nnc2c(Nc3ccc(Cl)cc3)nc3nonc3n12	15.8µM*	-3.2%	-15.6%	7.8%	-17.3%	i
CCOc1ccc(NC(=O)c2ncn(-c3ccccc3)n2)cc1	·	·	·	-12.5%	-22.8%	·
COc1ccc(NC(=O)C2CCN(S(=O)(=O)c3c(C)noc3/C=C/c3cccs3)CC2)cc1Cl	·	·	·	20.4%	35.5%	·
COc1ccc(OC)c(NC(=O)C2CCN(S(=O)(=O)c3c(C)noc3C)CC2)c1	4.2%	0.2%	21.3%	-2.5%	-6.6%	i
COc1nc(C)ccc1-c1noc(-c2ccco2)n1	-2.4%	-0.6%	-25.8%	12.6µM*	12.6µM*	i
COCCN1CCn2c(nc3cc(NC(=O)c4ccc(OC)cc4)ccc32)C1	25.1µM*	-1.2%	?	-21.1%	-17.3%	i
CCCCCCn1c(CN2CCN(CCO)CC2)nc2c1c(=O)n(C)c(=O)n2C	-9.7%	3.7%	·	2.51µM*	3.16µM*	i
COc1ccccc1CCNC(=O)c1cc2ccccn2n1	·	·	·	-29.8%	?	·
